UBC9 SUMO inh: SUMOylation inhibition; P63279; HTRF SUMOylation assay, SAE1/SAE2 + UBC9, in vitro; inhibition, % at 35 µM; actives 0.36% (n = 290,000); AID 2006; in the data active = inhibition above about 50%, passing the limit was not always enough
Target sequence (P63279 whole entry, looked up): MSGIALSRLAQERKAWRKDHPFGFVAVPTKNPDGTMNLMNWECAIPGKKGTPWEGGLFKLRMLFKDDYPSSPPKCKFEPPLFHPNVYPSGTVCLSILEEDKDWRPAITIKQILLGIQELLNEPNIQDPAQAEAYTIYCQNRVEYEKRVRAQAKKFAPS
NadD inh: inhibitors of Staphylococcus aureus NadD; purified NadD enzyme, colorimetric absorbance read-out; inhibition, % at 20 µM; actives 0.78% (n = 360,000); in the data active = inhibition above about 26%
PHOSPHO1 inh: inhibitors of human PHOSPHO1 phosphatase | inhibition, % at 13.3 µM | recombinant PHOSPHO1, absorbance phosphatase assay | actives 1.1% (n = 290,000) | Q8TCT1; in the data active = inhibition above about 60%
Target sequence (Q8TCT1 whole entry, looked up): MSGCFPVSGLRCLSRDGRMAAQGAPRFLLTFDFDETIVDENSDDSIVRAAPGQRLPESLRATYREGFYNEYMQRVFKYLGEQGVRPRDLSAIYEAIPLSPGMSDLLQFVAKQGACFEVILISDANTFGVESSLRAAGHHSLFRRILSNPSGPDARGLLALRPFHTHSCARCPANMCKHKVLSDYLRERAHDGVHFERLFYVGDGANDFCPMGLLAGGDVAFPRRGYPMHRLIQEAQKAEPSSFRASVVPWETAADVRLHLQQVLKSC
p-CIP stab down: compounds decreasing mouse p/CIP protein stability; Q05BA5; F442A p/CIP-EGFP cells, EGFP fluorescence, 16 h; decrease of EGFP signal, % at 10 µM; actives 0.01% (n = 290,000);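 active = EGFP signal decrease of at least 30% at 10 µM or well 3 SD below plate mean, unless failing retest; inactive = the rest, including hits failing retest or dose response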
Each line names hits and unclear results; the compound was inactive in the other large screens. Rows were chosen to be rich in hits. Some 1.8% of all compounds tested hit in one or more screens of this group.

CC(C)(C)c1cc(-c2csc(Nc3ccccc3)[n+]2Cc2ccc(C(=O)O)cc2)cc(C(C)(C)C)c1O	NadD inh 66
CCCc1nc2oc3c(NCCCN(C)C)ncnc3c2c2c1CCCC2	PHOSPHO1 inh 61
c1ccc2oc(SCc3cn4ccsc4n3)nc2c1	none
COc1ccc(Br)cc1C1CC(=O)N2CN(C)CSC2=C1C#N (centres undefined)	none
CC(=O)c1c(C)[nH]c(C(=O)CSc2nnc(-c3ccco3)n2Cc2ccccc2)c1C	PHOSPHO1 inh 62
CC(=O)NCCNc1nc2cc(-c3ccccc3CO)sc2c(=O)n1C	none (no result: UBC9 SUMO inh, PHOSPHO1 inh, p-CIP stab down)
O=C(NCC1CCCO1)C1CCCN1C(=O)Nc1ccc(Cl)cc1 (centres undefined)	PHOSPHO1 inh 60
C=CCn1c(SCC(=O)NC2CCCC2)nc2ccccc21	none (no result: UBC9 SUMO inh, PHOSPHO1 inh, p-CIP stab down)
COc1cc(C#Cc2c(-c3cncn3C)n(C)c3ccc(-c4ccc(CN5CCOCC5)cc4)cc23)cc(OC)c1	none (no result: UBC9 SUMO inh, PHOSPHO1 inh, p-CIP stab down)
CCOC(=O)C1(C)/C(=N/Nc2ccccc2Cl)C(=O)C(=O)N1c1ccccc1 (centres undefined)	PHOSPHO1 inh 92
COc1cccc(NC(=O)C2CC(=O)n3cnnc3S2)c1 (centres undefined)	PHOSPHO1 inh 102.9
S=c1[nH]nc(-c2ccc(Cl)cc2Cl)n1Cc1ccccc1	PHOSPHO1 inh 60
CC(=O)C1=C(C)NC(SCC(N)=O)=C(C#N)C1c1ccco1 (centres undefined)	none
Clc1cccc(Cc2c(-c3ccco3)nc3ccc(Cl)cn23)c1	none (no result: UBC9 SUMO inh, PHOSPHO1 inh, p-CIP stab down)
CC(NC(=O)OC(C)(C)C)C(=O)Oc1ccc2ccc(=O)oc2c1 (centres undefined)	UBC9 SUMO inh 52
CC1(C(=O)NCc2ccccc2)CCC(=O)N1C1CC1 (centres undefined)	none (no result: UBC9 SUMO inh, PHOSPHO1 inh, p-CIP stab down)
CC1=NN(c2nc(-c3ccc(C)cc3)cs2)C(=O)C1N=Nc1ccc2ccccc2c1 (centres undefined)	NadD inh 44
Cc1cc(=S)[nH]c2ccccc12	PHOSPHO1 inh 100.2
COC(=O)/C(=C(/F)Sc1cc(C)c(O)c(C)c1)C(F)(F)F	PHOSPHO1 inh 64
COc1cccc(N2[C@@H](CC(=O)O)c3ccccc3S2(=O)=O)c1	none (no result: UBC9 SUMO inh, PHOSPHO1 inh, p-CIP stab down)
CCCn1c(-c2ccc(F)cc2)n[nH]c1=S	PHOSPHO1 inh 91.3
Cc1cccc(C)c1OCC(=O)N/N=C/C=C/c1ccco1	UBC9 SUMO inh 55
COc1ccccc1NS(=O)(=O)c1c(C(=O)N2CCCC2)c(C)n(C)c1C	none
CSC1=N/C(=C\c2ccc(C)o2)C(=O)S1	PHOSPHO1 inh 92
Cn1nc(C(=O)NCc2ccccc2Cl)c2c1-c1ccccc1S(=O)(=O)C2	none (no result: UBC9 SUMO inh)
CCC(c1nnnn1-c1ccc2c(c1)OCCO2)N1CCN(c2ccccn2)CC1 (centres undefined)	none (no result: UBC9 SUMO inh, PHOSPHO1 inh, p-CIP stab down)
Cn1cccc1/C=N/NC(=O)c1cc(-c2cccs2)nc2ccccc12	none
O=C1C(O)=C(O)C(=O)c2ccccc21	none (no result: UBC9 SUMO inh, PHOSPHO1 inh, p-CIP stab down)
COc1ccc(CCn2c(C)cc(C(=O)COC(=O)c3cnccn3)c2C)cc1	none
O=C(C[n+]1cccc(CO)c1)Nc1nc2ccccc2s1	none
COC(=O)Nc1ccc2c(c1)N(C(=O)CCN1CCN3CCCC3C1)c1ccccc1S2 (centres undefined)	PHOSPHO1 inh 66
CCCN1C(=O)c2[nH]nc(-c3cc(Cl)c(C)cc3O)c2C1c1ccc(O)c(OC)c1 (centres undefined)	none
Cc1ccc(C)c(N(CC(=O)N/N=C/c2ccc(-c3ccc([N+](=O)[O-])cc3)o2)S(=O)(=O)c2ccccc2)c1	NadD inh 32
COc1ccc2[nH]c(=O)c(CN(Cc3nnnn3Cc3ccco3)C3CCCCC3)cc2c1	none
Cc1nnsc1-c1onc(C)c1C(=O)O/N=C/c1ccc(Cl)cc1	none
COc1ccc(C(CNC(=O)CNC(=O)c2cccc(F)c2)N2CCOCC2)cc1 (centres undefined)	none (no result: UBC9 SUMO inh, PHOSPHO1 inh, p-CIP stab down)
Cc1ccc(SC(C)C(=O)Nc2ccncc2)cc1 (centres undefined)	none
Cc1ccccc1NC(=O)CN1C(=O)S/C(=C\c2cccn2-c2cccc(C(=O)O)c2)C1=O	none
COc1ccc(S(=O)(=O)N2CCN(CC(=O)NC3CC3)CC2)cc1	PHOSPHO1 inh 61.6
COC(=O)[C@]12CCCCC=C1N(CCC1=CCCCC1)C(=O)[C@H](CC(=O)NCCCN1CCCC1=O)C2	none (no result: UBC9 SUMO inh, PHOSPHO1 inh, p-CIP stab down)
Cc1ccc(N2C(=O)[C@@H]3[C@H](C2=O)C2c4ccccc4C=CN2[C@@H]3C(=O)c2ccco2)c(C)c1 (some centres undefined)	none
CC(NC(=O)COC(=O)c1ccc2c(=O)n3c(nc2c1)CCCCC3)c1ccc(F)cc1 (centres undefined)	none (no result: UBC9 SUMO inh, PHOSPHO1 inh, p-CIP stab down)
CCOC(=O)C1=C(CSc2nc3c(cc2C#N)CN(C)CC3)OC(N)=C(C#N)C1c1ccccc1 (centres undefined)	PHOSPHO1 inh 98
CCOC(=O)[C@]12CCCC=C1N(Cc1ccc3c(c1)OCO3)C(=O)[C@H](CC(=O)NCC1CCCCC1)C2	none (no result: UBC9 SUMO inh, PHOSPHO1 inh, p-CIP stab down)
Cc1ccc(NC(=O)CN2C(=O)S/C(=C\c3cccn3-c3cccc(C(=O)O)c3)C2=O)cc1C	UBC9 SUMO inh 64.4
COc1ccc(N=C2NC(=O)/C(=C\C=C\c3ccco3)S2)cc1	UBC9 SUMO inh 85, NadD inh 36
CN=C(c1ccco1)n1c(=S)nc(-c2ccco2)n(C)c1=S	PHOSPHO1 inh 89
N/C(Cn1cncn1)=N\NC(=O)C(=O)Nc1cccc(C(F)(F)F)c1	PHOSPHO1 inh 60
Cc1c(C(=O)NCc2ccc3c(c2)OCCO3)sc(=O)n1Cc1cccc(C(F)(F)F)c1	none (no result: UBC9 SUMO inh, PHOSPHO1 inh, p-CIP stab down)
CC1=Nc2cccc3cccc(c23)N1C	UBC9 SUMO inh 79
O=C(COC(=O)c1ccc(Cl)nc1)NCCc1ccccc1	none (no result: UBC9 SUMO inh, PHOSPHO1 inh, p-CIP stab down)
COc1ccc(S(=O)(=O)N2CCCOC2CNC(=O)C(=O)NCCO)cc1 (centres undefined)	none (no result: UBC9 SUMO inh, PHOSPHO1 inh, p-CIP stab down)
O=C(Nc1ccc2oc(-c3ccc4ccccc4c3)nc2c1)c1ccc2c(c1)OCCO2	UBC9 SUMO inh 54.8
COc1ccc(/C=N/n2c(=S)n(C)c3ccccc32)cc1OC	PHOSPHO1 inh 73.3
Cc1ccc2cccc(NC(=S)NC(=O)c3ccccc3)c2n1	none
O=c1[nH]cc(F)c(=O)n1C1OC(CO)C(O)C1O (centres undefined)	none (no result: UBC9 SUMO inh, PHOSPHO1 inh, p-CIP stab down)
CC1Cc2ccccc2N1C(=O)CSc1nnnn1C (centres undefined)	none
CCc1nnc(NC(=O)CSc2nnc(CSc3nc(C)cc(C)n3)o2)s1	PHOSPHO1 inh 94
C[C@@H]1CC2=C(C(=O)OC(C)(C)O2)[C@H](c2ccc(F)cc2)O1	none (no result: UBC9 SUMO inh, PHOSPHO1 inh, p-CIP stab down)
Cn1c(=O)c2cc(NC(=O)NCc3ccc(Cl)cc3Cl)ccc2n1Cc1ccc(F)cc1	none (no result: UBC9 SUMO inh, PHOSPHO1 inh, p-CIP stab down)
COc1ccc(OC)c(-c2c3cc(O)c(=O)cc-3oc3cc(O)c(O)cc23)c1	UBC9 SUMO inh inconclusive, NadD inh 39.0
O=C(Cc1cccc(NC(=O)C2CCCN(C(=O)C3CCC3)C2)c1)Nc1ccc(C(=O)N2CCCCC2)cc1 (centres undefined)	none (no result: UBC9 SUMO inh, PHOSPHO1 inh, p-CIP stab down)
Cc1ccc(C)c(N(CC(=O)NC2CCCC2)C(=O)c2cc3cc4cc(C)ccc4nc3s2)c1	none
O=C(NCc1cccc(F)c1)Nc1nnc([C@@H]2C[C@H](O)[C@@H](CO)O2)s1	none (no result: UBC9 SUMO inh, PHOSPHO1 inh, p-CIP stab down)
Cc1ccc(C)c(S(=O)(=O)C(C#N)c2nc3ccccc3nc2N2CCOCC2)c1 (centres undefined)	none
Cc1csc(N/N=C/c2ccc(O)c([N+](=O)[O-])c2)n1	PHOSPHO1 inh 93
Cc1[nH]n(C(C)(C)C)c(=O)c1Sc1ccc(Cl)cc1	PHOSPHO1 inh 74
CC(=O)Nc1ccc(C(=O)OCCCOC(=O)c2ccc(NC(C)=O)cc2)cc1	none
Cc1ccc(-c2n[nH]c(=S)n2Cc2ccccc2)cc1	PHOSPHO1 inh 100
Cc1ccc(NC(=O)/C(C#N)=C/c2cn(CC(=O)NCc3ccco3)c3ccccc23)cc1C	UBC9 SUMO inh 62

Source: PubChem BioAssay (Sanford-Burnham Center for Chemical Genomics)
